The results in this text go back to PubChem BioAssay (NCI).

The panel holds about 83,000 compounds, 20% with a hit somewhere; the sample as a whole holds those more often.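 Step 1: grow cells in 96-well plates. Step 2: add test compound at a single concentration. Step 3: incubate 48 h. Step 4: record percent growth.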 A number with no mark means an inactive call. Calls of active or inactive are those of the source. How the source made its calls: active means growth percent below 10; inactive means the rest.

The assay deals with HOP-62 NSCLC. Description: NCI-60 one-dose screen, 48 h (100 = growth as untreated, 0 = no growth, -100 = all killed). Conditions: 10 µM.
Consider `CCN1CCN(Cc2ccc(NC(=O)c3cccc(-n4cc(-c5ccc(NC(C)=O)nc5)nn4)c3)cc2C(F)(F)F)CC1`, for which the growth was 121%.

Consider `CC(C)c1ccc(C(=O)Nc2sc3c(c2C(N)=O)CCC(=O)C3=O)cc1`, for which the growth is 102%. `COc1cc(C2CC(c3ccc(C)cc3)=Nc3c(N)nc(N)nc3N2)ccc1Oc1nc(Nc2ccc(F)cc2)nc(N(C)C)n1` (stereo not drawn): the growth is 93.9%. To `O=c1c2ccccc2nc(COc2ccccc2)n1/N=C/c1ccc(N2CCCC2)cc1` belongs 108%. `CCN1CCN(c2ccc(NC(=O)Nc3ccc4c(c3F)CCN4c3ccnc(C(=O)NC)c3)cc2C(F)(F)F)CC1`: the growth is -49.3% (active). For the compound `O=c1[nH]c2ccccc2cc1CSc1ccc(Nc2nccc(-c3ccc4ccccc4c3)n2)cc1`, the growth is 74.7%. Regarding `O=C(CNc1nc(-c2ccccc2)cs1)Nc1cccc(Cl)c1`, the growth was 46.6%. As for `O=c1[nH]c2ccccc2cc1CSc1ccc(Nc2nccc(-c3ccc(Cl)cc3)n2)cc1`, the growth is -68% (active). Take `O=C1Nc2cc(-c3ccc(NC(=O)c4cccc([N+](=O)[O-])c4)cc3)ccc2/C1=C/c1ccc[nH]1`: the growth was 94.9%. Turning to `COc1ccc(-c2ccc(/C=N/NC(=O)c3[nH]c4ccc(Br)cc4c3-c3ccccc3)o2)cc1`, the growth was 47.2%. With `CN1CCN(c2ccc(C(=O)/C=C/c3cc(C(F)(F)F)ccc3Cl)cc2)CC1`, the growth was -27.4% (active). Consider `COc1ccc(-c2cc(-c3cc(C(=O)c4ccccc4)n4ccc(C)cc34)nc(N)c2C#N)cc1`, for which the growth is 29.7%. Regarding `CCCCCCCCCCCCCCCCCCCC(=O)NCCc1c[nH]c2ccc(O)cc12`, the growth was 144%.
